PLC-gamma1 inh: inhibitors of human phospholipase C gamma1 | P19174 | purified PLC-gamma1, fluorogenic substrate, fluorescence | inhibition, % at 12.2 µM | 370,000 tested, 0.84% active | AID 720700
bovine MsrA act: activates bovine MsrA enzyme; purified bovine MsrA, absorbance read-out; activation, % at 10.6 µM; 360,000 tested, 0.3% active; AID 602163; in the data active means activation above about 7.5%;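 further: 0% = vehicle and 100% = reference activator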
MsrA inh: inhibits bovine methionine sulfoxide reductase A | purified bovine MsrA, absorbance read-out | inhibition, % at 15.5 µM | 360,000 tested, 0.75% active; in the data active means inhibition above about 4.5%;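 further: 0% = vehicle wells with enzyme and 100% = reference inhibitor wells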
PLCb3 inh: blocks human PLC-beta3 enzyme activity. inhibition, % at 12.2 µM. 370,000 tested, 0.18% active. AID 720704. Purified PLC-beta3, fluorogenic substrate, fluorescence; in the data active means inhibition above about 11%;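 further: 0% = median of compound wells on plate and 100% = full blocker control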
PLCgamma1 ctr: inhibits human PLC-gamma1 in PLC-beta3 counter-screen | shares compounds with PLC-gamma1 inh | inhibition, % at 12.3 µM | 3,300 tested, 3.1% active | purified PLC-gamma1, fluorogenic substrate, fluorescence
PLCb3 confirm: confirmation of human PLC-beta3 inhibitors; purified PLC-beta3, fluorogenic substrate fluorescence; inhibition, % at 12.3 µM; shares compounds with PLC-gamma1 inh; 3,300 tested, 1% active; in the data active means inhibition above about 11%
An asterisk follows results filed as active. Compounds with a hit are over-represented: about 1.9% of the library has one in this group of screens. Unless noted, no stated cut-off is given here; in the data, active means inhibition above about 9.5%; inactive means the rest.

Results for Cc1ccc(C(=O)NC2CCCC2)s1 ?
PLC-gamma1 inh: 10*; bovine MsrA act: -4; MsrA inh: 1; PLCb3 inh: 0; PLCgamma1 ctr: -3; PLCb3 confirm: -2

What do the screens show for `CCOC(=O)N1CCN(C(=O)C[C@H]2C[C@@]3(C(=O)OC)C(=C[C@H](C(C)C)O[C@@H]3C3CC3)N(Cc3ccccc3)C2=O)CC1`?
PLC-gamma1 inh: 4; MsrA inh: -1; PLCb3 inh: 6

How did CCC[C@H]1[C@@H](NC(=S)Nc2ccccc2Cl)CC[C@@]23CCCN2C(=O)CCC[C@@H]13 do in these assays?
PLC-gamma1 inh: -2; PLCb3 inh: 1

What do the screens show for `COc1cccc(C(c2c(C)[nH]n(-c3ccccc3)c2=O)c2c(C)[nH]n(-c3ccccc3)c2=O)c1O`?
PLC-gamma1 inh: 25*; bovine MsrA act: -6; MsrA inh: 0; PLCb3 inh: -1; PLCgamma1 ctr: -7; PLCb3 confirm: -7

Results for COc1ccc(C2=NS(=O)(=O)N(C)C(C(=O)N3C(C)CCCC3C)=C2)cc1 (stereo unspecified) ?
PLC-gamma1 inh: -20; bovine MsrA act: -4; MsrA inh: 4; PLCb3 inh: -23

How did CNC(=S)N1N=C(c2ccc(C)cc2)CC1c1ccc(OC)cc1 (stereo unspecified) do in these assays?
PLC-gamma1 inh: 2; bovine MsrA act: -2; MsrA inh: 4; PLCb3 inh: 1

What do the screens show for `CC(Oc1ccc(Cl)cc1Cl)C(=O)Nc1ccc(O)cc1` (stereo unspecified)?
PLC-gamma1 inh: 16*; bovine MsrA act: -3; MsrA inh: 2; PLCb3 inh: 5; PLCgamma1 ctr: -8; PLCb3 confirm: -6

How did C#CNC(=O)C1(CC=C)CCNCC1 do in these assays?
PLC-gamma1 inh: 4; bovine MsrA act: -1; MsrA inh: -1; PLCb3 inh: 12*; PLCgamma1 ctr: -5; PLCb3 confirm: -2

Results for NC(=O)c1c(N)[nH]c(C(=O)c2ccccc2)c1-c1ccc(Cl)cc1Cl ?
PLC-gamma1 inh: -12; MsrA inh: 1; PLCb3 inh: -22

What do the screens show for `CC(=O)NC1CCCCN(Cc2ccc(Cl)cc2)C1=O` (stereo unspecified)?
PLC-gamma1 inh: 4; PLCb3 inh: 10

Results for O=C(NCc1ccccc1)C(c1ccco1)N1CCN(CCN2CCOCC2)CC1 (stereo unspecified) ?
PLC-gamma1 inh: -3; MsrA inh: 1; PLCb3 inh: -5

How did C=CCN(C(=O)CNC(=O)c1cccs1)C(C(=O)NC1CCCCC1)c1cccnc1 (stereo unspecified) do in these assays?
PLC-gamma1 inh: 9.7*; bovine MsrA act: -4; MsrA inh: 1; PLCb3 inh: 8; PLCgamma1 ctr: 8; PLCb3 confirm: 5

How did COc1ccc(NS(=O)(=O)Cc2ccccc2Cl)cn1 do in these assays?
PLC-gamma1 inh: 12*; bovine MsrA act: -1; MsrA inh: 1; PLCb3 inh: 3; PLCgamma1 ctr: -1; PLCb3 confirm: 5

How did O=C(NC1CCCC1)C1c2ccccc2OCC(=O)N1CCc1c[nH]c2ccccc12 (stereo unspecified) do in these assays?
PLC-gamma1 inh: -2; bovine MsrA act: -1; MsrA inh: -1; PLCb3 inh: 0

What do the screens show for `CC(=O)Nc1ccc(N2CC(C)(C)C2=O)cc1`?
PLC-gamma1 inh: 13*; bovine MsrA act: 2; MsrA inh: 1; PLCb3 inh: 5; PLCgamma1 ctr: -3; PLCb3 confirm: 1

What do the screens show for `O=C(N/N=C/c1ccccn1)c1ccc(Cl)cc1`?
PLC-gamma1 inh: 1; bovine MsrA act: -2; MsrA inh: 1; PLCb3 inh: -14

How did Cc1ccc(C(=O)N/N=C\c2cc3c(cc2Br)OCO3)cn1 do in these assays?
PLC-gamma1 inh: -3; bovine MsrA act: -1; MsrA inh: 0; PLCb3 inh: -6

What do the screens show for `C(=NOCc1ccccc1)c1ccncc1`?
PLC-gamma1 inh: 10*; bovine MsrA act: -2; MsrA inh: 1; PLCb3 inh: 5; PLCgamma1 ctr: -1; PLCb3 confirm: 1

How did O=C(N[C@H](Cc1ccccc1)C(=O)N(CCC1=CCCCC1)CC1CC1)[C@H]1O[C@@H](n2ccc(=O)[nH]c2=O)[C@H](O)[C@@H]1O do in these assays?
PLC-gamma1 inh: 3; MsrA inh: -1; PLCb3 inh: 2

How did C[C@@H]1CCC(=O)N(CC[C@H](Oc2ccccc2)c2ccccc2)CC1 do in these assays?
PLC-gamma1 inh: 13*; bovine MsrA act: -1; MsrA inh: 1; PLCb3 inh: 4; PLCgamma1 ctr: 2; PLCb3 confirm: 2

Results for COC(=O)[C@@H]1CC[C@@](C)(c2ccc(OC)cc2)C1(C)C ?
PLC-gamma1 inh: 14*; bovine MsrA act: -3; MsrA inh: 2; PLCb3 inh: 8; PLCgamma1 ctr: -6; PLCb3 confirm: -2

Results for CCOc1ccc(-n2c(SCC(=O)Nc3cccc4ccccc34)nnc2-c2cccs2)cc1 ?
PLC-gamma1 inh: 4; PLCb3 inh: -13

Results for O=C1NC(Cc2cnc[nH]2)C(=O)N2CCCC12 (stereo unspecified) ?
PLC-gamma1 inh: 2; MsrA inh: 0; PLCb3 inh: 6

Results for O=C1OC(c2cccs2)Sc2ccccc21 (stereo unspecified) ?
PLC-gamma1 inh: -1; bovine MsrA act: -4; MsrA inh: 0; PLCb3 inh: 1

Results for COc1cccc(-n2c(C)nnc2SCC#N)c1 ?
PLC-gamma1 inh: 12*; bovine MsrA act: 0; MsrA inh: 0; PLCb3 inh: 13*; PLCgamma1 ctr: -4; PLCb3 confirm: -1

What do the screens show for `Cc1cc(N2CCN(C(=O)OC(C)(C)C)C[C@@H]2C)ccc1Br`?
PLC-gamma1 inh: 3; MsrA inh: -1; PLCb3 inh: 4

What do the screens show for `NS(=O)(=O)c1ccc(N/N=C/c2ccc(O)c(O)c2O)c([N+](=O)[O-])c1`?
PLC-gamma1 inh: 12*; bovine MsrA act: -8; MsrA inh: 2; PLCb3 inh: 2; PLCgamma1 ctr: 5; PLCb3 confirm: 3

Results for CC(=O)NC(Cc1ccc(F)cc1)C(=O)NC1CCN(C(=O)Nc2cccc(C)c2)CC1 (stereo unspecified) ?
PLC-gamma1 inh: 10*; bovine MsrA act: -3; MsrA inh: 0; PLCb3 inh: -5; PLCgamma1 ctr: 6; PLCb3 confirm: 3

What do the screens show for `CCc1nn(CC(=O)NCCCN2CCOCC2)c(=O)c2cc3sccc3n12`?
PLC-gamma1 inh: -1; bovine MsrA act: 0; MsrA inh: 2; PLCb3 inh: -11

What do the screens show for `Clc1ccc(C2CSc3c4ncnc-4ncn32)cc1` (stereo unspecified)?
PLC-gamma1 inh: 11*; bovine MsrA act: -10; MsrA inh: 0; PLCb3 inh: 3; PLCgamma1 ctr: -8; PLCb3 confirm: -1
